Among the data in PubChem BioAssay (NCATS) are activity, negative = cell killing and Potency values, retold here.

Experiment [1] is described as follows: Drug repurposing screens with cells derived from glioblastoma tumor samples (AID 1345199). Note: nearly all actives have a fitted effect of over 40% in size. The following applies: GBM patient neurospheres viability, ATP luminescence, 48 h. The gist of the method: (§1)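 Four patient lines of CD133+ GBM neurospheres were screened at several concentrations; hits were retested in those lines plus three slower-growing GBM lines, using 48-hour treatment and ATP-based viability.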

The subject of the next experiment is astro (control astrocytes). The description is as above. As to conditions: viability, ATP luminescence, 48 h; series mostly up to 45.9 µM. The gist of the method:
as §1

Setting [2] is: at 45.9 µM (top of the series), tumour line B.
Where [3] appears, read: at 45.9 µM (top of the series), tumour line D.
Setting [4] is: at 46 µM (top of the series), tumour line A.
Setting [5] is: at 46.1 µM (top of the series), tumour line C.

Values joined by “and” are separate entries in the source; they are usually repeats but may differ in a detail not shown here. Equal entries are not always repeated. Records with an inconclusive call do not appear. A number with no mark means an inactive call. Active and inactive are the calls of the source. Calls come from the whole dose curve; as a rule, active = well fitted inhibition curve with a large enough effect; inconclusive = small, poorly fitted or top-dose-only effect; inactive = flat fitted curve, though single readings scatter.
% is set by controls: 0 for no effect and ±100 for the full control effect; potency is the fitted concentration of half-maximal effect.

In the case of `O=C(Cn1cnnn1)N[C@@H]1C(=O)N2C(C(=O)O)=C(CSc3nncs3)CS[C@H]12`, the activity, negative = cell killing in experiment [1] (setting [2]) was -3.62% and -9.64%; in experiment [1] (setting [3]) it was -5.02% and -0.39%; in experiment [1] (setting [4]) it was -29.3%; in experiment [1] (setting [5]), 1.48% and -8.58%. The Potency result with astro was “inactive”.
Regarding `CCCCCCCCCCCCCCCC(=O)OC/C=C(C)/C=C/C=C(C)/C=C/C1=C(C)CCCC1(C)C`, the activity, negative = cell killing in experiment [1] (setting [2]) was -7.71%; in experiment [1] (setting [3]) it was 9.03%; in experiment [1] (setting [5]), 0.655%. The Potency in experiment [1] (tumour line A) is 20 µM (active). Moreover, the Potency entry in the experiment with astro is “inactive”.
With `O=S(=O)(O)Oc1ccc(C(c2ccc(OS(=O)(=O)O)cc2)c2ccccn2)cc1`, the activity, negative = cell killing is 0.447% in experiment [1] (setting [2]), -9.15% in experiment [1] (setting [3]), 21.1% in experiment [1] (setting [4]) and 10.6% in experiment [1] (setting [5]). The Potency entry in the experiment on astro was “inactive”.
For `CCOC(=O)COc1ccc2c(C)c(CCN(CC)CC)c(=O)oc2c1`, the results for the activity, negative = cell killing in experiment [1] (setting [2]), in experiment [1] (setting [3]) and in experiment [1] (setting [5]) were 4.06%, 5.03% and -14.9%, respectively. The Potency in experiment [1] (tumour line A) was 12.6 µM (active). In the experiment with astro, the Potency result is “inactive”.
In the case of `CC(=O)OCC(=O)[C@@]1(O)[C@H](C)C[C@H]2[C@@H]3C[C@H](F)C4=CC(=O)C=C[C@]4(C)[C@H]3[C@@H](O)C[C@@]21C`, the activity, negative = cell killing in experiment [1] (setting [2]) is 1.71%; in experiment [1] (setting [3]), 2.28%; in experiment [1] (setting [4]) it was -12.7%; in experiment [1] (setting [5]), 13.2%. The Potency result with astro was “inactive”.
With `OCC(O)COc1ccc(Cl)cc1` (stereo not given), the activity, negative = cell killing was -4.12% in experiment [1] (setting [2]), -2.58% in experiment [1] (setting [3]), -5.56% in experiment [1] (setting [4]) and -6.48% in experiment [1] (setting [5]). Further, the Potency result in the experiment on astro is “inactive”.
The matching figures for `O=C1O[C@@H]2[C@@H](O)[C@H](O)O[C@@H]2[C@H]1O`: -11.2%, -1.84%, -28.6%, -14% and “inactive”.
On to `CC(CN(C)C)CN1c2ccccc2S(=O)(=O)c2ccccc21` (stereo not given), for which the activity, negative = cell killing in experiment [1] (setting [2]) is -1.87%; in experiment [1] (setting [3]) it was -21.7%; in experiment [1] (setting [5]) it was 14.3%. In experiment [1] (tumour line A), the Potency is 17.8 µM (active). Also, the Potency result with astro was “inactive”.
`CSCC[C@H](NC(=O)[C@H](Cc1ccc(OS(=O)(=O)O)cc1)NC(=O)[C@@H](N)CC(=O)O)C(=O)NCC(=O)N[C@@H](Cc1c[nH]c2ccccc12)C(=O)N[C@@H](CCSC)C(=O)N[C@@H](CC(=O)O)C(=O)N[C@@H](Cc1ccccc1)C(N)=O`: the activity, negative = cell killing in experiment [1] (setting [2]) was -12.8% and -14.6%; in experiment [1] (setting [3]) it was -10.7% and -3.46%; in experiment [1] (setting [4]) it was -8.64%; in experiment [1] (setting [5]), 9.45% and -3.35%. For the same compound, the Potency result in the experiment with astro is “inactive”.
As to `C=C[C@]1(C)C[C@@H](OC(=O)CO)[C@]2(C)[C@H](C)CC[C@]3(CCC(=O)[C@H]32)[C@@H](C)[C@@H]1O`, the activity, negative = cell killing in experiment [1] (setting [2]) is -6.6%; in experiment [1] (setting [3]) it was -13.7%; in experiment [1] (setting [4]), -29.8%; in experiment [1] (setting [5]), -2.01%. Besides, in the experiment with astro, the Potency result is “inactive”.
The corresponding values for `C=C1CC2C3CCC4=CC(=O)C=C[C@]4(C)[C@@]3(F)[C@@H](O)C[C@]2(C)[C@@]1(O)C(=O)COC(C)=O` (stereo not given in full) are -0.0683%, 11.1%, -20%, -4.46% and “inactive”.
The matching figures for `CCCN(CC)C(CC)C(=O)Nc1c(C)cccc1C` (stereo not given): -5.49%, -11.8%, -28.6%, -9.76% and “inactive”.
With `CN1CCN(C2=Nc3ccccc3Cc3ccccc32)CC1`, the activity, negative = cell killing in experiment [1] (setting [2]) is -12%; in experiment [1] (setting [3]), -12.4%; in experiment [1] (setting [5]), -28.3%. In experiment [1] (tumour line A), the Potency was 31.6 µM (active). Besides, the Potency entry with astro is “inactive”.
The matching figures for `C/C(=C(\CCOC(=O)c1ccccc1)SS/C(CCOC(=O)c1ccccc1)=C(/C)N(C=O)Cc1cnc(C)nc1N)N(C=O)Cc1cnc(C)nc1N`: -18%, -28%, -22.5%, 35.5 µM (active) and “inactive”.
As for `CC1(C)C2CC[C@]3(C)[C@H](C(=O)C=C4[C@@H]5C[C@@](C)(C(=O)O)CC[C@]5(C)CC[C@]43C)[C@@]2(C)CC[C@@H]1O[C@H]1O[C@H](C(=O)O)[C@@H](O)[C@H](O)[C@H]1O[C@@H]1O[C@H](C(=O)O)[C@@H](O)[C@H](O)[C@H]1O` (stereo not given in full), the activity, negative = cell killing is -4.03% in experiment [1] (setting [2]), -9.47% in experiment [1] (setting [3]), -26.6% in experiment [1] (setting [4]) and -1.2% in experiment [1] (setting [5]). Further, in the experiment on astro, the Potency result was “inactive”.
The corresponding values for `O=P(O)(O)C(Sc1ccc(Cl)cc1)P(=O)(O)O` are 3.66%, -1.38%, -1.1%, -7.59% and “inactive”.
The matching figures for `CS(=O)(=O)Nc1cc2occ(NC=O)c(=O)c2cc1Oc1ccccc1`: -8.06%, -12.9%, -16.3%, 0.0891% and “inactive”.
